From PubChem BioAssay (NCI)
This is part of a sample that, as a whole, favours compounds with a hit. Of some 83,000 tested, about 20% had one in any assay.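 Plates (96-well) were seeded with cells, treated with compound at one concentration, and incubated for 48 hours before percent growth was determined.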 The source made the active and inactive calls. Rule for the calls: active = growth percent below 10; inactive = the rest.

Experiments:
Assay in all cases: NCI-60 one-dose screen, 48 h (100 = growth as untreated, 0 = no growth, -100 = all killed)
Conditions in all cases: 10 µM unless noted
SK-MEL-2 melanoma = tested on: SK-MEL-2 melanoma
EKVX NSCLC = tested on: EKVX NSCLC
SN12C renal = tested on: SN12C renal
UO-31 renal = tested on: UO-31 renal
TK-10 renal = tested on: TK-10 renal
CAKI-1 renal = tested on: CAKI-1 renal
A498 renal = tested on: A498 renal
CCRF-CEM leukemia = tested on: CCRF-CEM leukemia
MOLT-4 leukemia = tested on: MOLT-4 leukemia
SR leukemia = tested on: SR leukemia
RPMI-8226 leukemia = tested on: RPMI-8226 leukemia
OVCAR-8 ovarian = tested on: OVCAR-8 ovarian
OVCAR-5 ovarian = tested on: OVCAR-5 ovarian
OVCAR-4 ovarian = tested on: OVCAR-4 ovarian
SK-OV-3 ovarian = tested on: SK-OV-3 ovarian
IGROV1 ovarian = tested on: IGROV1 ovarian
OVCAR-3 ovarian = tested on: OVCAR-3 ovarian
HS 578T breast = tested on: HS 578T breast
NCI/ADR-RES ovarian = tested on: NCI/ADR-RES ovarian
ACHN renal = tested on: ACHN renal

Measured: growth

Fc1ccc2nc3c(cc2c1)CSc1nnc(-c2ccc[nH]c2=S)n1N3
inactive: SK-MEL-2 melanoma 98.3% | EKVX NSCLC 94.2% | SN12C renal 98.2% | UO-31 renal 82% | TK-10 renal 110% | CAKI-1 renal 83.8% | A498 renal 92.1% | CCRF-CEM leukemia 98.9% | MOLT-4 leukemia 101% | SR leukemia 90.4% | RPMI-8226 leukemia 95.5% | OVCAR-8 ovarian 105% | OVCAR-5 ovarian 95.4% | OVCAR-4 ovarian 91.5% | SK-OV-3 ovarian 86.9% | IGROV1 ovarian 86.7% | OVCAR-3 ovarian 109% | HS 578T breast 96.3% | NCI/ADR-RES ovarian 103%

C[C@@H]1CN(Cc2ccc(/C=C/c3n[nH]c4ccc5nc(-c6cn[nH]c6C(F)(F)F)c6c(c5c34)CCCC6)cc2)C[C@H](C)O1
active: UO-31 renal 4.93% | CAKI-1 renal 1.97% | A498 renal 3.16% | SR leukemia 7.98% | IGROV1 ovarian 1.46% | HS 578T breast 3.34%
inactive: SK-MEL-2 melanoma 57.6% | EKVX NSCLC 32.4% | SN12C renal 12.6% | TK-10 renal 32.5% | CCRF-CEM leukemia 15.4% | MOLT-4 leukemia 12.6% | RPMI-8226 leukemia 34.3% | OVCAR-8 ovarian 33.4% | OVCAR-5 ovarian 19.7% | OVCAR-4 ovarian 29.9% | SK-OV-3 ovarian 22.5% | OVCAR-3 ovarian 38.2% | NCI/ADR-RES ovarian 28.7%

CCCCCCCCOC(=O)c1ccc(O)c(OC)c1
active: CCRF-CEM leukemia 1.05%
inactive: SK-MEL-2 melanoma 97.7% | EKVX NSCLC 105% | SN12C renal 85.8% | UO-31 renal 50.8% | TK-10 renal 98.6% | CAKI-1 renal 91.9% | MOLT-4 leukemia 12.9% | SR leukemia 85.3% | RPMI-8226 leukemia 89.2% | OVCAR-8 ovarian 96.3% | OVCAR-5 ovarian 107% | OVCAR-4 ovarian 78.2% | SK-OV-3 ovarian 103% | IGROV1 ovarian 59.8% | OVCAR-3 ovarian 101% | HS 578T breast 97.8% | NCI/ADR-RES ovarian 96%

CC(=O)OC1CCC2(C)C(CCC3C4CC=C(C(C)=O)C4(C)OC(=O)CC32)C1 (stereo not drawn)
inactive: SK-MEL-2 melanoma 17.7% | EKVX NSCLC 87.2% | SN12C renal 57.8% | UO-31 renal 21.3% | CAKI-1 renal 39.4% | OVCAR-5 ovarian 75.1% | SK-OV-3 ovarian 109% | IGROV1 ovarian 61.5% | HS 578T breast 75.1% | NCI/ADR-RES ovarian 37.5%
active: TK-10 renal -20.2% | MOLT-4 leukemia -37.1% | SR leukemia -48.4% | RPMI-8226 leukemia -31.7% | OVCAR-8 ovarian -20.4% | OVCAR-3 ovarian -36.2%

CCN(CC)CCSCCCNc1c(C)cnc2cc(Cl)ccc12
inactive: SK-MEL-2 melanoma 143% | EKVX NSCLC 87.4% | SN12C renal 82.7% | UO-31 renal 54.9% | TK-10 renal 118% | CAKI-1 renal 90.5% | A498 renal 71.4% | CCRF-CEM leukemia 80.6% | MOLT-4 leukemia 70.4% | SR leukemia 30.9% | RPMI-8226 leukemia 83% | OVCAR-8 ovarian 93.2% | OVCAR-5 ovarian 98.4% | OVCAR-4 ovarian 86% | SK-OV-3 ovarian 108% | IGROV1 ovarian 85.4% | OVCAR-3 ovarian 82.5% | HS 578T breast 102% | NCI/ADR-RES ovarian 82.5%

CCN1C(=O)/C(=c2\sc3n(c2=O)NC2C(N=3)N(CC)C(=O)N2CC)c2ccccc21 (stereo not drawn)
active: A498 renal -17.8% | OVCAR-3 ovarian -12.7%
inactive: SK-MEL-2 melanoma 65.8% | EKVX NSCLC 60.4% | SN12C renal 43.8% | UO-31 renal 48.9% | TK-10 renal 83.3% | CAKI-1 renal 42.1% | MOLT-4 leukemia 58.9% | SR leukemia 22.7% | OVCAR-8 ovarian 46.5% | OVCAR-5 ovarian 53.8% | OVCAR-4 ovarian 46% | SK-OV-3 ovarian 70.2% | IGROV1 ovarian 41.6% | HS 578T breast 37% | NCI/ADR-RES ovarian 12.1%

COc1cc2nc(-c3ccc(-c4nn[nH]n4)cc3)[nH]c(=O)c2cc1OC
inactive: SK-MEL-2 melanoma 122% | EKVX NSCLC 108% | SN12C renal 140% | UO-31 renal 86.3% | TK-10 renal 246% | A498 renal 147% | CCRF-CEM leukemia 114% | MOLT-4 leukemia 95.5% | SR leukemia 97.8% | RPMI-8226 leukemia 81.8% | OVCAR-8 ovarian 105% | OVCAR-5 ovarian 99.4% | OVCAR-4 ovarian 115% | SK-OV-3 ovarian 108% | IGROV1 ovarian 108% | OVCAR-3 ovarian 112% | HS 578T breast 110% | NCI/ADR-RES ovarian 101%
active: CAKI-1 renal -1.66%

CCCCCCc1nc2nc(Cl)c(Cl)nc2[nH]1
inactive: SK-MEL-2 melanoma 63.4% | EKVX NSCLC 52.6% | SN12C renal 60.8% | UO-31 renal 52.6% | TK-10 renal 76.9% | CAKI-1 renal 39.1% | CCRF-CEM leukemia 47.8% | MOLT-4 leukemia 49% | SR leukemia 62.9% | OVCAR-8 ovarian 71.9% | OVCAR-5 ovarian 97.4% | SK-OV-3 ovarian 92% | IGROV1 ovarian 57.7% | OVCAR-3 ovarian 40.2% | HS 578T breast 76.4% | NCI/ADR-RES ovarian 66.7%

Cn1ncc2c(Nc3ccccc3Cl)nc(Cl)nc21
inactive: SK-MEL-2 melanoma 123% | EKVX NSCLC 89.8% | SN12C renal 92% | UO-31 renal 101% | ACHN renal 95.6% | CAKI-1 renal 99.9% | A498 renal 178% | CCRF-CEM leukemia 104% | MOLT-4 leukemia 125% | OVCAR-8 ovarian 113% | OVCAR-4 ovarian 96.3% | SK-OV-3 ovarian 104% | OVCAR-3 ovarian 164% | HS 578T breast 136% | NCI/ADR-RES ovarian 100%

COc1c(Cl)cc(Cl)c2ccc(C=C3C(=O)NC(=S)NC3=O)nc12
inactive: SK-MEL-2 melanoma 105% | EKVX NSCLC 104% | SN12C renal 100% | UO-31 renal 93.2% | ACHN renal 101% | CAKI-1 renal 91.7% | A498 renal 93.8% | CCRF-CEM leukemia 105% | MOLT-4 leukemia 105% | SR leukemia 99% | RPMI-8226 leukemia 105% | OVCAR-8 ovarian 109% | OVCAR-5 ovarian 109% | OVCAR-4 ovarian 109% | SK-OV-3 ovarian 106% | IGROV1 ovarian 108% | OVCAR-3 ovarian 103% | HS 578T breast 102% | NCI/ADR-RES ovarian 100%

CC(=O)[C@@H]1CC[C@]2(C(=O)n3ccnc3)CC[C@]3(C)[C@H](CC[C@@H]4[C@@]5(C)Cc6c([nH]c7ccccc67)C(C)(C)[C@@H]5CC[C@]43C)[C@@H]12
inactive: SK-MEL-2 melanoma 91.2% | EKVX NSCLC 75.2% | SN12C renal 94.2% | UO-31 renal 63.6% | ACHN renal 83.5% | A498 renal 99% | CCRF-CEM leukemia 99.5% | MOLT-4 leukemia 74.1% | SR leukemia 77.7% | RPMI-8226 leukemia 72.7% | OVCAR-8 ovarian 90.7% | OVCAR-5 ovarian 105% | OVCAR-4 ovarian 85.2% | SK-OV-3 ovarian 98.3% | IGROV1 ovarian 42.6% | OVCAR-3 ovarian 79.5% | HS 578T breast 87.1% | NCI/ADR-RES ovarian 90%

N#Cc1c(NC(=O)c2cccc(Br)c2)sc2c1CCCC2
inactive: SK-MEL-2 melanoma 91.9% | EKVX NSCLC 92.3% | SN12C renal 83.9% | UO-31 renal 82.3% | CAKI-1 renal 73% | CCRF-CEM leukemia 63.5% | MOLT-4 leukemia 52.3% | SR leukemia 31.9% | RPMI-8226 leukemia 77.8% | OVCAR-8 ovarian 81.9% | OVCAR-5 ovarian 90.5% | OVCAR-4 ovarian 75.1% | SK-OV-3 ovarian 85.2% | IGROV1 ovarian 67.4% | OVCAR-3 ovarian 95% | HS 578T breast 80.7% | NCI/ADR-RES ovarian 76.8%

COc1ccc(/C=C/C(=O)c2ccc(Nc3ncnc4ccccc34)cc2)cc1OC
active: RPMI-8226 leukemia -11.4%
inactive: SK-MEL-2 melanoma 124% | EKVX NSCLC 78.3% | UO-31 renal 71.2% | TK-10 renal 98.8% | ACHN renal 88.8% | CAKI-1 renal 75.6% | A498 renal 77.6% | CCRF-CEM leukemia 49.7% | MOLT-4 leukemia 48.2% | SR leukemia 16.7% | OVCAR-8 ovarian 65% | OVCAR-5 ovarian 103% | OVCAR-4 ovarian 85.5% | SK-OV-3 ovarian 102% | IGROV1 ovarian 76.3% | OVCAR-3 ovarian 74.9% | HS 578T breast 110%

COc1cc2ncnc(Nc3ccc(C(=O)/C=C/c4ccc(C(F)(F)F)cc4F)cc3)c2cc1OC
inactive: SK-MEL-2 melanoma 105% | EKVX NSCLC 90% | SN12C renal 101% | UO-31 renal 75.4% | ACHN renal 92.3% | CAKI-1 renal 88.2% | A498 renal 97.4% | CCRF-CEM leukemia 83.8% | MOLT-4 leukemia 68.3% | SR leukemia 63.4% | RPMI-8226 leukemia 12.8% | OVCAR-8 ovarian 101% | OVCAR-5 ovarian 103% | OVCAR-4 ovarian 105% | SK-OV-3 ovarian 123% | IGROV1 ovarian 94.2% | OVCAR-3 ovarian 101% | HS 578T breast 66.8% | NCI/ADR-RES ovarian 102%

O=C1C(=O)c2c(nc3ncccn23)-c2ccccc21
active: SK-MEL-2 melanoma -58.9% | EKVX NSCLC -75.8% | SN12C renal -82.3% | UO-31 renal -98.4% | ACHN renal -100% | A498 renal -95.9% | CCRF-CEM leukemia -3.54% | MOLT-4 leukemia -46.6% | SR leukemia -14.8% | RPMI-8226 leukemia -25.3% | OVCAR-8 ovarian -60.7% | OVCAR-5 ovarian -88.1% | OVCAR-4 ovarian -96.2% | SK-OV-3 ovarian -97.9% | IGROV1 ovarian -58.5% | OVCAR-3 ovarian -50.2% | HS 578T breast -18.7% | NCI/ADR-RES ovarian -32.8%

COc1ccc(C(=O)c2cc3c(N)c(C(=O)Nc4cccc(Cl)c4)sc3nc2C)cc1
active: A498 renal -0.876% | CCRF-CEM leukemia 8.14% | SR leukemia -18.2% | RPMI-8226 leukemia 9.77% | OVCAR-3 ovarian 0.514%
inactive: SK-MEL-2 melanoma 39.8% | EKVX NSCLC 39.4% | SN12C renal 42.7% | UO-31 renal 42.7% | ACHN renal 49.3% | CAKI-1 renal 44.1% | MOLT-4 leukemia 20.2% | OVCAR-8 ovarian 27.1% | OVCAR-5 ovarian 49.3% | OVCAR-4 ovarian 49.5% | SK-OV-3 ovarian 44% | IGROV1 ovarian 47.9% | HS 578T breast 18.5%

CCNC(=O)c1[nH]cc(-c2ccc(OC)cc2)c1-c1cc(OC)c(OC)c(OC)c1
active: A498 renal -14% | OVCAR-3 ovarian 2.53%
inactive: SK-MEL-2 melanoma 67.5% | EKVX NSCLC 62.4% | SN12C renal 60.5% | UO-31 renal 30.7% | ACHN renal 35.8% | CAKI-1 renal 29.4% | MOLT-4 leukemia 92% | SR leukemia 19.5% | RPMI-8226 leukemia 38% | OVCAR-8 ovarian 66.3% | OVCAR-5 ovarian 74.6% | OVCAR-4 ovarian 45.7% | SK-OV-3 ovarian 57.7% | IGROV1 ovarian 47.4% | HS 578T breast 45.3% | NCI/ADR-RES ovarian 19.8%
